Screening data as filed in PubChem BioAssay.
This is a sample that favours compounds with a hit; in the whole collection about 3.3% have one here.
AmpC detergent – inhibitors of E. coli AmpC beta-lactamase with detergent. P00811. AmpC hydrolysis of nitrocefin, absorbance 480 nm, 0.01% Triton. Potency, µM (highest dose often 114 µM), most hits filed as inhibitors. 370,000 tested, 0.041% active. AID 485294; further: nearly all actives have a fitted effect of over 25% in size
Target sequence (P00811 whole entry, looked up): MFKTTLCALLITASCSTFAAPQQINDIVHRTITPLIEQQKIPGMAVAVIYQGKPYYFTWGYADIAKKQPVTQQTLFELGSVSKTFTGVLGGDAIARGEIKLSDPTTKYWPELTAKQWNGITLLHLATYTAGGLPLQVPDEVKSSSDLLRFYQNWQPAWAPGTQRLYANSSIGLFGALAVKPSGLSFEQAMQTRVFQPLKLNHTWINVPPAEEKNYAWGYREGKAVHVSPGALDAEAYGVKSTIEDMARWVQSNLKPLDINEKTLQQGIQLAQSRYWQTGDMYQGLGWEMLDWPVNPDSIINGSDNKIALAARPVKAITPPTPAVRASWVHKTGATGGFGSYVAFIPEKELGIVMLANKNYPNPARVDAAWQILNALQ
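AmpC (5.3 nM in the dispensed reagent) in 20 mM phosphate pH 7.0 with 0.01% (detergent screen) or 0.0001% Triton X-100 was preincubated with compounds for 15 min at room temperature. Nitrocefin was then added from an 800 uM solution, and hydrolysis was followed at 480 nm.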
AmpC inh no detg – AmpC beta-lactamase inhibition without detergent; 330,000 tested, 0.52% active; AID 485341; AmpC nitrocefin hydrolysis, absorbance 480 nm, 0.0001% Triton; P00811; Potency, µM (top dose mostly 57.1 µM), most hits filed as inhibitors; further: nearly all actives have a fitted effect of over 20% in size
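20 mM phosphate pH 7.0 + 0.01% (detergent screen) or 0.0001% Triton X-100; 5.3 nM AmpC reagent; cpd preinc 15 min RT; nitrocefin (800 uM stock) to start; A480 q20 s × 4 min; Activity was normalised to no-enzyme and no-compound control wells.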
Sm TGR block – S. mansoni TGR enzyme inhibition; 360,000 tested, 3% active; AID 485364; purified TGR, DTNB reduction, TNB absorbance 405 nm; Potency, µM (doses to about 114 µM), usual class: inhibitors; further: nearly all actives have a fitted effect of over 60% in size
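TGR 20 nM + NADPH 100 uM (dispensed conc.), cpd preinc 15 min RT; start with NADPH (500 uM addition) then DTNB (15 mM addition). Kinetic TNB absorbance, 405 nm filter. Four-parameter Hill fit across titration.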
Hits are given with their value; – = inactive; ? = inconclusive; · = no result shown; [ ] = dose if it differs, or a comment. The call rests on the fitted dose curve; in most records, active means well fitted curve in the direction sought with a large enough effect; inconclusive means small, poorly fitted or top-dose-only effect, or another doubt; inactive means no such curve, though single readings can be large; an effect the other way counts as inactive or inconclusive.

SMILES	AmpC detergent	AmpC inh no detg	Sm TGR block
COc1ccc(NC(=O)COC(=O)CCNS(=O)(=O)c2ccccc2)cc1OC	?	–	–
COc1ccc(CN(C)C(=O)CCl)cc1	–	–	22µM
COC(=O)c1cc(NC(=O)c2ccc([N+](=O)[O-])cc2)c(=O)oc1C	–	–	56µM
CNC(=O)COC(=O)c1cccc(S(=O)(=O)N2CCN(c3ccc(F)cc3)CC2)c1	–	–	–
CN(CC(=O)NCCCN1CCOCC1)S(=O)(=O)c1ccc(F)cc1	–	–	–
CCS(=O)(=O)C1=NSC2=NC(=O)/C(=C\c3ccc(OC(=O)c4ccco4)cc3)C(=N)N21	–	–	–
CSc1oc(-c2ccco2)nc1S(=O)(=O)c1ccc(C)cc1	–	–	?
COc1ccc(OCc2ccc(-c3nc(C#N)c(N4CCC(C)CC4)o3)o2)cc1	–	·	–
CC(=O)c1ccc(NC(=O)C2C3C=CC(O3)C2C(=O)O)cc1 (stereo not given)	–	–	–
CC(C)NS(=O)(=O)c1ccc(CCC(=O)NCc2ccccn2)cc1	–	–	100µM
Cc1cc(-c2ccccc2)nc(Cl)c1C#N	?	–[2.29 µM]	–
COc1cccc(N2CCN(C(=O)c3ccc(C)c(NC(=O)c4nsc5ccccc45)c3)CC2)c1	–	·	–
CCCCCCOC(=O)c1ccccc1NC(=O)/C=C/C(=O)O	–	–	44.7µM
Cc1ccc(C(=O)CCNc2ccc(F)c(Cl)c2)o1	–	–	?
COc1ccc(Cn2c(CO)cnc2SCc2ccc(F)cc2)cc1	–	·	–
O=C1NC[C@H](c2ccccc2)N(CC2CCCCC2)C1=O	–	–	–
CC(C)(C)c1ccc(-n2nc(C(N)=O)c(O)cc2=O)cc1	–	–	–
Cc1nn(CC(=O)Nc2ccc3c(c2)OCO3)c(C)c1Cl	–	–	–
CCN(CC)C1CC(=O)N(c2cccc(C)c2)C1=O (stereo not given)	?	–	3.5µM
Cc1ccc(/C=C2\SC(=S)N(Cc3ccccc3)C2=O)o1	–	–	?
O=[N+]([O-])c1nn(-c2ccc3c(c2)OCCO3)n(O)c1=Nc1ccccc1	–	–	–
S=C1NCCNC(=S)NCCOCCOCCN1	–	–	–
C[C@H](NC(=O)[C@@H]1Cc2ccccc2CN1C(=O)OC(C)(C)C)C(=O)NCc1ccco1	–	–	39.8µM
CCOc1ccc(NC(=O)CN(C)C(=O)c2cc3c(s2)CCC(C)C3)cc1OCC (stereo not given)	–	–	–
O=C(NCCC1CC1(Cl)Cl)c1ccc([N+](=O)[O-])cc1 (stereo not given)	–	–	–
SMILES	AmpC detergent	AmpC inh no detg	Sm TGR block
Cc1ccc(-c2nc(CS(=O)CC(=O)N3CCC4(CC3)OCCO4)c(C)o2)cc1 (stereo not given)	–	–	44.7µM
COC(=O)c1ccc(N2C(=O)CC(N3CCOCC3)C2=O)cc1 (stereo not given)	?	–	?
C/C(=N/NC(=O)CNC(=O)C(c1ccccc1)c1ccccc1)c1ccco1	–	–	–
CN(C)C(=O)CN1C(=O)c2cccc3cccc1c23	–	–	–
O=C1COc2ccc(C(=O)COC(=O)c3ccco3)cc2N1	–	–	–
COc1ccc(N2CCN(Cc3cc(=O)c(OCC(=O)NC4CCCC4)co3)CC2)cc1	–	–	–
Cc1cc(NC(=O)c2ccccc2F)on1	–	–	–
Cc1ccccc1[N+](=O)[O-]	–	–	–
COc1ccc(Cl)cc1C(=O)NCC(c1ccco1)N1CCCC1 (stereo not given)	–	0.16µM	–
O=C(/C=C/c1cccnc1)c1ccccc1O	–	–	20µM
COC(=O)C(C(C)=O)C1=C/C(=N\S(=O)(=O)c2ccc(C)cc2)c2ccccc2C1=O (stereo not given)	?	–	28µM
Cc1ccc2nc3c(nc2c1C)C(O)=C3O	–	–	7.94µM
CCNc1c([N+](=O)[O-])c(=O)oc2ccccc12	–	–	–
CC(=O)n1cc(/C=N/NC(=O)c2ccc(Cl)cc2)c2ccccc21	–	–	–
C=C1CCN(C(C)C(=O)OC)S(=O)(=O)c2ccccc21 (stereo not given)	–	–	–
CCOC(=O)c1cnc2ccc(Br)cc2c1NCCCN1CCOCC1	–	–	44.7µM
CN1C(=O)/C(=C\c2ccc(N3CCCCC3)o2)C(=O)NC1=S	?	–	?
CCOc1ccccc1CN(CCc1ccc2c(c1)OCO2)Cc1ccc(CC)cc1	–	·	–
COc1cccc(CNC(=O)CCc2c(C)nc3c(c2C)c(=O)n(C)c(=O)n3C)c1	–	·	–
O=C1CC(N2CCOCC2)C(=O)N1c1cccc(Cl)c1 (stereo not given)	–	–	?
COc1ccccc1C1CCN(Cc2ccc3ccccc3c2)CC1	–	–	–
C[C@H]1COC2=C1C(=O)C(=O)c1c2ccc2c1CCCC2(C)C	–	?	4µM
Nn1c(SCC(=O)Nc2nnc(-c3ccccc3)o2)nnc1C1CC1	–	–	–
Cn1c(=O)[nH]c(=O)c2c1nc(N/N=C/C(Br)=C/c1ccccc1)n2CCO	–	–	5µM
COc1ccccc1C(=O)NNC(=O)c1ccc(C)cc1	–	–	–
SMILES	AmpC detergent	AmpC inh no detg	Sm TGR block
CCCC(=O)N1CCN(c2ccc(NC(=O)c3ccc([N+](=O)[O-])o3)cc2)CC1	–	–	?
S=c1[nH]ncn2c1cc1oc3ccccc3c12	–	–	–
CC(NC(=O)Cn1ncc(Cl)c(Cl)c1=O)C12CC3CC(CC(C3)C1)C2 (stereo not given)	–	–	40µM
CC(=O)c1cc(NC(=O)c2ccc([N+](=O)[O-])cc2)c(=O)oc1C	–	–	22µM
O=C(CN(Cc1ccco1)C(=O)c1ccccc1F)Nc1ccccc1C(F)(F)F	?	–	–
O=[N+]([O-])c1ccc(Cl)c2c1C1C=CCC1C(c1ccccn1)N2 (stereo not given)	–	–	20µM
CC(C)(C)c1ccc(Oc2nc3ccccn3c(=O)c2/C=C(\C#N)c2nc3ccccc3s2)cc1	–	·	3.16µM
OCc1ccc(O)c2ncccc12	–	–	22.4µM
CC(C)NC(=O)NS(=O)(=O)c1cnccc1NC1CC2CCC1C2 (stereo not given)	–	–	–
Cc1cccc(C(=O)NCC(c2ccco2)S(=O)(=O)c2cccs2)c1 (stereo not given)	–	·	7.08µM
CC1Sc2ccc(C(=O)Nc3ccccc3OC(F)F)cc2NC1=O (stereo not given)	?	?	–
Cc1ccc(CS(=O)(=O)Cc2ccc(C(=O)N3CCC4(CC3)OCCO4)o2)cc1	–	–	44.7µM
Nc1nc(-c2ccc(-n3nncc3-c3ccco3)cc2)cs1	–	?	–
CC(=O)n1c2c(c3ccccc31)OC(N)=C(C#N)C2c1cccc(Cl)c1Cl (stereo not given)	–	–	–
CCCOc1ccc(N2C(=O)CC(N3CCC(C(=O)OCC)CC3)C2=O)cc1 (stereo not given)	–	–	–
NC(=O)c1ccsc1NC(=O)c1ccc(N2CCCC2=O)cc1	–	7.94µM	–
CCOC(=O)c1cnc2c(C)c(C)ccc2c1NCCN1CCOCC1	?	–	–
CCOc1ccc(C(C)=O)cc1Cn1c(=O)oc2ccccc21	?	–	–
COc1cccc(N(CC(=O)N2CCC(C)CC2)S(=O)(=O)c2ccc(C)cc2)c1	–	·	–
Cc1cc(=O)[nH]c(SCC(=O)C23CC4CC(CC(C4)C2)C3)c1C#N	?	–	16µM
